{"source": "ChEMBL document CHEMBL2218924", "about": "“A broad activity screen in support of a chemogenomic map for kinase signalling research and drug discovery” (Biochem J, 2013)", "key": {"[1]": {"target": "T1, Ephrin type-A receptor 3 (Homo sapiens) (UniProt P29320)", "T1 sequence (whole entry)": "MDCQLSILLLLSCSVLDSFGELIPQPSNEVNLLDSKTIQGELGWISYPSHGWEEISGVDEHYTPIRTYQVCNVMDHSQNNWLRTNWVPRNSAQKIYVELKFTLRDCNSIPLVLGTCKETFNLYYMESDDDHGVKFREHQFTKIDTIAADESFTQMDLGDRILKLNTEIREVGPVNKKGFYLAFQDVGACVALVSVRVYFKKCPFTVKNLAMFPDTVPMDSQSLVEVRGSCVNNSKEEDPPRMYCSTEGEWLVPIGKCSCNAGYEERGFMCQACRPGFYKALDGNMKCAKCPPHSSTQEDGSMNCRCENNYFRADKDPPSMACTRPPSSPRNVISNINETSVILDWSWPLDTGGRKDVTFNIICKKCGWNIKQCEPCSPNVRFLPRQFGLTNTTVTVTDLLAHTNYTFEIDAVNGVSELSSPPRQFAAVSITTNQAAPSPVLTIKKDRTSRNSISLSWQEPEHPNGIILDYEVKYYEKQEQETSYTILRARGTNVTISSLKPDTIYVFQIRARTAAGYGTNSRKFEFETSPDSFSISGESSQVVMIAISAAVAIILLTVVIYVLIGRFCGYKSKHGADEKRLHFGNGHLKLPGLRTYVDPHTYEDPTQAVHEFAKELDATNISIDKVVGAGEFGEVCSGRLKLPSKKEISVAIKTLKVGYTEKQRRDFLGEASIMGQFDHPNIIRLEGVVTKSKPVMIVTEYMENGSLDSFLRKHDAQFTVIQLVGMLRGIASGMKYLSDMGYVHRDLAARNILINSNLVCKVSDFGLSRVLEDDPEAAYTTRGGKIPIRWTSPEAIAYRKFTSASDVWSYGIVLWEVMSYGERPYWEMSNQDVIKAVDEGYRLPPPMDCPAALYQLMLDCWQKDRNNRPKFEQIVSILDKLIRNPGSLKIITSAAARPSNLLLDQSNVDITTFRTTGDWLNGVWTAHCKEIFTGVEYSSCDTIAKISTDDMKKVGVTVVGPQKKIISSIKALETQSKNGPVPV", "details": "at 10 µM"}, "[2]": {"target": "Ephrin type-A receptor 4 (Homo sapiens) (UniProt P54764)", "sequence (P54764 whole entry)": "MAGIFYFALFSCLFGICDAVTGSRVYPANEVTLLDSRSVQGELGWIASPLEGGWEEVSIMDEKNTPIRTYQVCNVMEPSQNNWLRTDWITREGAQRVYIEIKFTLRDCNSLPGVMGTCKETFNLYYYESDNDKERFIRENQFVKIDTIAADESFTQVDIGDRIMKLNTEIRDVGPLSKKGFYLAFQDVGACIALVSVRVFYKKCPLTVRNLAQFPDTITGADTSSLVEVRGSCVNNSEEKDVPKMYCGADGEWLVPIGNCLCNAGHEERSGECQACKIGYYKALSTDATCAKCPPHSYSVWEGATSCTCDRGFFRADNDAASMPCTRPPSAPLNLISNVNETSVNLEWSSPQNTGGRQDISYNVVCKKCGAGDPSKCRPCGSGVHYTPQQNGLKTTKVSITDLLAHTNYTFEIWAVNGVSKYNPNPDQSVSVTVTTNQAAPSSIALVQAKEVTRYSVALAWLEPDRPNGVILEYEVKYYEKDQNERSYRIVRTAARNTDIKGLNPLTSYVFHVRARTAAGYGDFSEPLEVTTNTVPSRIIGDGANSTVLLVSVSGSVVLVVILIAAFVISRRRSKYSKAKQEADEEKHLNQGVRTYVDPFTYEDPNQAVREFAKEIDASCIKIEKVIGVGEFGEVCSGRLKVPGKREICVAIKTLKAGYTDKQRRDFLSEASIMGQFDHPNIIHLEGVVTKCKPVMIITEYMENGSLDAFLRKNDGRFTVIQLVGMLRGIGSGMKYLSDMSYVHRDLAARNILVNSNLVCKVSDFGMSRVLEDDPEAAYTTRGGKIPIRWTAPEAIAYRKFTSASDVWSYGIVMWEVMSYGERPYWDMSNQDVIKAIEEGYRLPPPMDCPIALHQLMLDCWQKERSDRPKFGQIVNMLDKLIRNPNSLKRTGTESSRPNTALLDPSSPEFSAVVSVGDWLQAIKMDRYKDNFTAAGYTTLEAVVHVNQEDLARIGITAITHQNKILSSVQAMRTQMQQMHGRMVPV", "details": "at 1 µM"}, "[3]": {"target": "Ephrin type-A receptor 4 (Homo sapiens) (UniProt P54764)", "details": "at 10 µM"}, "[4]": {"target": "Ephrin type-A receptor 5 (Homo sapiens) (UniProt P54756)", "sequence (P54756 whole entry)": "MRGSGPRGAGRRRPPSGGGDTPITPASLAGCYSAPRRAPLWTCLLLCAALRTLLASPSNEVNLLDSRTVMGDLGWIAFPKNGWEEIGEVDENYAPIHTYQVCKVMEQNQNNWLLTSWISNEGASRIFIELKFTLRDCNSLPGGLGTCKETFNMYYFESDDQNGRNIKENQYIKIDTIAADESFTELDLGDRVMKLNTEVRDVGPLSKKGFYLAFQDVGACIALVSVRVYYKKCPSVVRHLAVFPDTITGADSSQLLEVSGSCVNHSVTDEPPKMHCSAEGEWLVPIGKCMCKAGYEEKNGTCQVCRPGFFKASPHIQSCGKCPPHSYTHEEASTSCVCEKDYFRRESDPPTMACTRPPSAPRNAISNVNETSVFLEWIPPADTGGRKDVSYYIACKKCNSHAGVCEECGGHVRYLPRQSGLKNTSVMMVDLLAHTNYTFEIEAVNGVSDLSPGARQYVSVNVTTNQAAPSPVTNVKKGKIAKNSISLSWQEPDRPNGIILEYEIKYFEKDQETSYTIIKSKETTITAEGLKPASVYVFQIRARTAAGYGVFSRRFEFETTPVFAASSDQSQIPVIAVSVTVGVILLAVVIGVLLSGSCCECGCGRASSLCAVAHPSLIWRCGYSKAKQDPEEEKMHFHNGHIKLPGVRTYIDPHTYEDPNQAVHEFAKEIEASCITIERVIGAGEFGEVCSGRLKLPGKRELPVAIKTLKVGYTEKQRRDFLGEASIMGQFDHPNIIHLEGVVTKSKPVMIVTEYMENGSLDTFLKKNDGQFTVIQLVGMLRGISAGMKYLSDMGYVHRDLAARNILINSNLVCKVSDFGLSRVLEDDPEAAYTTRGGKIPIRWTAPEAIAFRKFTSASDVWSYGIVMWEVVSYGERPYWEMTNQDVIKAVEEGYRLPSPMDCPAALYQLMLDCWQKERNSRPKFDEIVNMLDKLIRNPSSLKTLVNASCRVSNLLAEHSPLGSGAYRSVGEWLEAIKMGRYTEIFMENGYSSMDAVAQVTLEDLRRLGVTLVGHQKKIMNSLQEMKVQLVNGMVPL", "details": "at 1 µM"}, "[5]": {"target": "Ephrin type-A receptor 5 (Homo sapiens) (UniProt P54756)", "details": "at 10 µM"}, "[6]": {"target": "Ephrin type-A receptor 7 (Homo sapiens) (UniProt Q15375)", "sequence (Q15375 28-998 limits assumed)": "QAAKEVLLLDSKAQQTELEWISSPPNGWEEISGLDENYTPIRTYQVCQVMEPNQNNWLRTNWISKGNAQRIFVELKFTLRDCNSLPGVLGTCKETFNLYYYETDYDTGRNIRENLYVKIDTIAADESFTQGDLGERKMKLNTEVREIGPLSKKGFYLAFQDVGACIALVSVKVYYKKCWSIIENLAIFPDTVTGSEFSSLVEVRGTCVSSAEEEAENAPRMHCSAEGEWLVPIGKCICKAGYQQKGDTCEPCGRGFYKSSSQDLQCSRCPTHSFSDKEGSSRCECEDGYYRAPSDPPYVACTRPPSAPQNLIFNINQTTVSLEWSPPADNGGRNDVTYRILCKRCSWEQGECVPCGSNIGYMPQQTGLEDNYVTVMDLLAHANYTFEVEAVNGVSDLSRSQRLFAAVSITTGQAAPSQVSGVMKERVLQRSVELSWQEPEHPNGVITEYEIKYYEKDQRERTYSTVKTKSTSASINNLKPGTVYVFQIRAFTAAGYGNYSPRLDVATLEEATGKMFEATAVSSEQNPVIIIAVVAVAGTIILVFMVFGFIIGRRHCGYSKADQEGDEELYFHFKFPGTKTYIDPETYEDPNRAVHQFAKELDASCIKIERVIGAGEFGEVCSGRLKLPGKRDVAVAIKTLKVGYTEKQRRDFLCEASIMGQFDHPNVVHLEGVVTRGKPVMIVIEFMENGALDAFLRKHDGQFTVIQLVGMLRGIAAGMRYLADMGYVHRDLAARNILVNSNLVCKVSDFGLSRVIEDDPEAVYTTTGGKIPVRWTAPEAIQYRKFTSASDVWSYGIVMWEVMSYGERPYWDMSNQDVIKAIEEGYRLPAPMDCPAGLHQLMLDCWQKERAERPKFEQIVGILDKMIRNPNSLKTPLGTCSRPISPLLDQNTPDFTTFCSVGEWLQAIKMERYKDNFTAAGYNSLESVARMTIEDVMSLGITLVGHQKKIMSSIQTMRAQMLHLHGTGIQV", "details": "at 1 µM"}, "[7]": {"target": "Ephrin type-A receptor 7 (Homo sapiens) (UniProt Q15375)", "details": "at 10 µM"}, "[8]": {"target": "T2, Ephrin type-A receptor 8 (Homo sapiens) (UniProt P29322)", "T2 sequence (whole entry)": "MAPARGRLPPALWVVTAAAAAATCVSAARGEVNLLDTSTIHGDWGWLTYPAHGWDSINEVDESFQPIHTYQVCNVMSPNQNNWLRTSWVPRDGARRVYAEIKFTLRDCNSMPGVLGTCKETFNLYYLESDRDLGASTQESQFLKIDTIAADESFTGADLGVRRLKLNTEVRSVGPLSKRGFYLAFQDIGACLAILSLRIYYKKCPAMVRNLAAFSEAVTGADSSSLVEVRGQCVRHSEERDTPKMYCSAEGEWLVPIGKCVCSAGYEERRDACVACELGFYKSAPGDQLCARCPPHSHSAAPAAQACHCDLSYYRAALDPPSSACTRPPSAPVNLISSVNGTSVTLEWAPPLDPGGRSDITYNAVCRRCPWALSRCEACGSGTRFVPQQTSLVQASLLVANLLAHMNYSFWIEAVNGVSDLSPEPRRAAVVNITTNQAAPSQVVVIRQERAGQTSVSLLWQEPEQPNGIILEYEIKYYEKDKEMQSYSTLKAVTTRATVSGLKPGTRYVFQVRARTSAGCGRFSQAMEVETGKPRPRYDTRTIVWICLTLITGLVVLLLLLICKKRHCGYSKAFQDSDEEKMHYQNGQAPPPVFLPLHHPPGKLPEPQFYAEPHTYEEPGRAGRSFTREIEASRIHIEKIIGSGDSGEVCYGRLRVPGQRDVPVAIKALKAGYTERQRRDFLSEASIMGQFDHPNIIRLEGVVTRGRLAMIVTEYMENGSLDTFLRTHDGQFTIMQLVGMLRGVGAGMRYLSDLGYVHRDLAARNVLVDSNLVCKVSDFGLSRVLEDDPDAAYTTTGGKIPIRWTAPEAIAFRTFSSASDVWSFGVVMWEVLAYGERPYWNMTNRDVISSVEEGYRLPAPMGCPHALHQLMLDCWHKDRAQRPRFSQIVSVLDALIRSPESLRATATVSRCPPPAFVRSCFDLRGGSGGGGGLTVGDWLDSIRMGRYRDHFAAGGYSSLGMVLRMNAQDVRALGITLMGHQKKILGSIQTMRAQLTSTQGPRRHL", "details": "at 1 µM"}, "[9]": {"target": "T2, Ephrin type-A receptor 8 (Homo sapiens)", "details": "at 10 µM"}, "[10]": {"target": "T3, Ephrin type-B receptor 1 (Homo sapiens) (UniProt P54762)", "T3 sequence (whole entry)": "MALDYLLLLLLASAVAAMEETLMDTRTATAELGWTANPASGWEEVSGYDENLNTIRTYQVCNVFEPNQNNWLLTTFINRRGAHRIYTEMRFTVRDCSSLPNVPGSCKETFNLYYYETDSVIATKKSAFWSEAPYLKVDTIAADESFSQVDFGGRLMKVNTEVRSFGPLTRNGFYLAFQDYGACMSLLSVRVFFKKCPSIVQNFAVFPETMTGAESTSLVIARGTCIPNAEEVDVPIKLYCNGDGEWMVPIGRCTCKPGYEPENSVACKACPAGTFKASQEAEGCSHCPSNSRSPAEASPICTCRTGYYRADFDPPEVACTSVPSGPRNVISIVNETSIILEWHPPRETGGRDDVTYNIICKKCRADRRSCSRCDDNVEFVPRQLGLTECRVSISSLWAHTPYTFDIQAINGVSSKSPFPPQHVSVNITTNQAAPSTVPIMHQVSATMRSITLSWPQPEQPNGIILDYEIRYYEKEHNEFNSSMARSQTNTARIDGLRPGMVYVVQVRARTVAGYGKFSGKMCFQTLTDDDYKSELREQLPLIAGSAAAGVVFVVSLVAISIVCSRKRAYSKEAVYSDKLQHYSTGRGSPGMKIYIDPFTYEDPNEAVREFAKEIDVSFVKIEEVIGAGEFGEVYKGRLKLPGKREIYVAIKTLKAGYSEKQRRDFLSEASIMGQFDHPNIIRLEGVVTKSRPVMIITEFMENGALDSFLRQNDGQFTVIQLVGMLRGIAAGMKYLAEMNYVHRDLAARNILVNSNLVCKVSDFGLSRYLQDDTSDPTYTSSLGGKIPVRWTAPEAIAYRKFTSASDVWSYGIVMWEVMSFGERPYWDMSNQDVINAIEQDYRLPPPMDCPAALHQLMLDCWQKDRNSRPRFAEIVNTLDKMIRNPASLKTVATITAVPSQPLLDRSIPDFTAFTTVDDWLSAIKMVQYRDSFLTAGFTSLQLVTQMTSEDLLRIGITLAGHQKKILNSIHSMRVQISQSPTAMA", "details": "at 1 µM"}}, "data": [{"smiles": "CC#CC(=O)Nc1cc2c(Nc3ccc(F)c(Cl)c3)ncnc2cn1", "values": [{"measurement": "residual activity", "setting": "[1]", "result": 92, "unit": "%"}, {"measurement": "residual activity", "setting": "[2]", "result": 118, "unit": "%"}, {"measurement": "residual activity", "setting": "[3]", "result": 91, "unit": "%"}, {"measurement": "residual activity", "setting": "[4]", "result": 102, "unit": "%"}, {"measurement": "residual activity", "setting": "[5]", "result": 97, "unit": "%"}, {"measurement": "residual activity", "setting": "[6]", "result": 96, "unit": "%"}, {"measurement": "residual activity", "setting": "[7]", "result": 91, "unit": "%"}, {"measurement": "residual activity", "setting": "[8]", "result": 104, "unit": "%"}, {"measurement": "residual activity", "setting": "[9]", "result": 93, "unit": "%"}, {"measurement": "residual activity", "setting": "[10]", "result": 96, "unit": "%"}]}]}
